From PubChem BioAssay (NCI)
This is part of a sample that, as a whole, favours compounds with a hit. Of some 79,000 tested, about 15% had one in any assay. Rule as the data show it: active = growth inhibition above about 70%; inactive = the rest.

Columns and labels:
[1] = NCI Yeast Anticancer Drug Screen. Data for the rad50 strain (AID 155);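 also: 0% = growth of vehicle-only cultures of the same strain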; details: S. cerevisiae rad50 strain growth inhibition, stronger effect = higher value; at 50.0 µM unless noted
Procedure, shortened: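 DNA repair mutant yeast, compound exposure, growth read-out; inhibition is taken relative to vehicle.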

[2] = NCI Yeast Anticancer Drug Screen. Data for the mec2-1 strain (AID 157); details: S. cerevisiae mec2-1 strain, stronger effect = higher value; at 50.0 µM unless noted
Procedure, shortened: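 Mutant yeast (mec2-1) grown with compound; growth inhibition relative to vehicle control reported.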

[3] = NCI Yeast Anticancer Drug Screen. Data for the sgs1 mgt1 strain (AID 161);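 also: 0% = growth of cultures given vehicle only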; details: S. cerevisiae sgs1 mgt1 strain, stronger effect = higher value; at 50.0 µM unless noted
Procedure, shortened: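 Compounds are added to genetically altered yeast, and growth is compared with cultures given vehicle alone to give percent inhibition.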

[4] = NCI Yeast Anticancer Drug Screen. Data for the cln2 rad14 strain (AID 165);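 also: 0% = growth equal to vehicle treated cultures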; details: S. cerevisiae cln2 rad14 strain, stronger effect = higher value; at 50.0 µM unless noted
Procedure, shortened: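 Readout is yeast growth inhibition versus vehicle-treated controls, using a strain with cln2 and rad14 alterations exposed to compound.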

[5] = NCI Yeast Anticancer Drug Screen. Data for the bub3 strain (AID 167); details: S. cerevisiae bub3 mutant strain, stronger effect = higher value; at 50.0 µM unless noted
Procedure, shortened: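 In this screen, a yeast mutant lacking normal mitotic checkpoint function is challenged with compound. Relative growth versus vehicle gives the inhibition value.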

[6] = NCI Yeast Anticancer Drug Screen. Data for the mlh1 rad18 strain (AID 175); details: S. cerevisiae mlh1 rad18 strain growth inhibition, stronger effect = higher value; at 50.0 µM unless noted
Procedure, shortened: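 Genetically defined yeast (DNA repair-deficient) exposed to compounds; growth inhibition determined relative to vehicle.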

Measured: growth inhibition

CC1(C)Oc2ccccc2OC1O (stereo unspecified)
inactive: [1] 1.5% | [2] 0.85% | [3] -1.75% | [4] -14.7% | [5] -10.2% | [6] 3%

O=C(O)c1c[nH]c2cc(OCc3ccc4ccccc4c3)ccc2c1=O
inactive: [1] 20.2% | [2] 2.55% | [3] -11.3% | [4] -2.05% | [5] -3.05% | [6] 6.55%

CN(C)c1ccc(C2NC(=S)NC3=C2CCCC3)cc1 (stereo unspecified)
inactive: [1] -15.1% | [2] -15.6% | [3] 5% | [4] -20.6% | [5] 22.8% | [6] 14.6%

CN1C(=O)/C(=C2\SC(=O)N(CN3CCOCC3)C2=O)c2ccccc21
inactive: [1] -6.1% | [2] -32.9% | [3] -40% | [4] -7.55% | [5] -39% | [6] 2.35%

C(=C/c1ccccc1)/c1ccccc1
inactive: [1] -6.45% | [2] -16.1% | [3] -25.6% | [4] 8.85% | [5] -2.65% | [6] -2.15%

O=C(O)CCCCCCCC(=O)O
inactive: [1] 15.4% | [2] -0.45% | [3] 16.9% | [4] -3.05% | [5] 5.5% | [6] 27.2%

COc1cc(OC)c(C2SCC(=O)N2c2nnc(C(F)(F)F)s2)cc1OC (stereo unspecified)
inactive: [1] 9.9% | [2] 13.8% | [3] 5.15% | [4] 3.75% | [5] 25.9% | [6] 6.8%

CC(Cl)S(=O)(=O)c1ccccc1 (stereo unspecified)
inactive: [1] 7.45% | [2] -4.05% | [3] -17.9% | [4] -42.5% | [5] 8.35% | [6] -14.3%

Cc1ccc(OC/C=C/CSc2ccc(Br)cc2)cc1
inactive: [1] 4.95% | [2] 4.75% | [3] 2.4% | [4] -2.4% | [5] -19.9% | [6] -24.9%

BrCC(Br)C1OCCCO1 (stereo unspecified)
inactive: [1] 18.4% | [2] 18.1% | [3] 38.4% | [4] 22.4% | [5] 5.25% | [6] 34.6%

Nc1nc(CCCCc2ccc(NC(=O)CBr)cc2)c(CCCCc2ccccc2)c(=O)[nH]1
inactive: [1] 27.6% | [2] 11.3% | [3] 34.7% | [4] 24.8% | [5] -3.1% | [6] 11.4%

COC(=O)c1ccc2c(c1)CC1(C2)Cc2cc3c(cc2C1)CCC3
inactive: [1] -19.4% | [2] -19.9% | [3] -17.5% | [4] 9.95% | [5] 12.8% | [6] -12.5%

C[N+]1(C)CCc2cc(O)c(O)cc2C1Cc1ccc(O)c(O)c1 (stereo unspecified)
inactive: [1] -4.35% | [2] 24.6% | [3] -29.6% | [4] 23.4% | [5] -36.8% | [6] 10.1%

NNC(=O)CCC(=O)O
inactive: [1] 0.75% | [2] -0.5% | [3] 1.7% | [4] -3.6% | [5] 12.7% | [6] -15.6%

CCN(CC)CCCC(C)Nc1cc(OC)c2nc(C)ccc2c1OC (stereo unspecified)
inactive: [1] -2.35% | [2] -0.4% | [3] -14.2% | [4] -5.9% | [5] -3.2% | [6] 14.9%

Cc1cc(=O)n2nc(CCl)sc2n1
inactive: [1] 9.65% | [2] 10.2% | [3] 6.15% | [4] -8% | [5] 11.3% | [6] 10.1%

CC(=O)[CH-]C(=O)c1ccccc1.CC(=O)[CH-]C(=O)c1ccccc1.CC1(C)OCC(C2OC3OC(C)(C)OC3C2[O-])O1.CC[O-].[Ti+4] (stereo unspecified)
inactive: [1] 41.4% | [2] 24.1% | [3] 35.5% | [4] 23% | [5] 31.2% | [6] 33.4%

O=C(c1ccccc1)N1CCC(Nc2nccs2)O1 (stereo unspecified)
inactive: [1] -37.4% | [2] -26.1% | [3] -11.4% | [4] -9.75% | [5] -8.15% | [6] -2.35%

O=[N+]([O-])c1cccc(/C=N/Nc2ccc(S(=O)(=O)O)cc2)c1
inactive: [1] 18.6% | [2] 19.3% | [3] -1.9% | [4] 2.5% | [5] 12.7% | [6] 39.2%

CCN1CCCC(C(=O)O)(c2ccccc2)CC1 (stereo unspecified)
inactive: [1] 1.75% | [2] -11.1% | [3] -6.2% | [4] -39% | [5] -1.15% | [6] 2%

O=C(CCS(=O)(=O)CCC(=O)c1ccc2ccccc2c1)c1ccc2ccccc2c1
inactive: [1] -66.8% | [2] -13.2% | [3] -2.4% | [4] -35.3% | [5] 0.25% | [6] -52.5%
